Source: PubChem BioAssay (National Center for Advancing Translational Sciences (NCATS))
EPAC1 antag – blocks human EPAC1 exchange factor. O95398. EPAC1 GEF assay, Rap1b-BODIPY-GDP exchange fluorescence. Potency, µM (titrated, usually from 115 µM), inactives show at the highest dose activity change, negative = inhibition, usual class: inhibitors. 0.14% of 360,000 active. AID 720709;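 note: plate controls were vehicle for no effect and positive control for full effect; nearly all actives have a fitted effect of over 50% in size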
Target sequence (O95398 whole entry, looked up): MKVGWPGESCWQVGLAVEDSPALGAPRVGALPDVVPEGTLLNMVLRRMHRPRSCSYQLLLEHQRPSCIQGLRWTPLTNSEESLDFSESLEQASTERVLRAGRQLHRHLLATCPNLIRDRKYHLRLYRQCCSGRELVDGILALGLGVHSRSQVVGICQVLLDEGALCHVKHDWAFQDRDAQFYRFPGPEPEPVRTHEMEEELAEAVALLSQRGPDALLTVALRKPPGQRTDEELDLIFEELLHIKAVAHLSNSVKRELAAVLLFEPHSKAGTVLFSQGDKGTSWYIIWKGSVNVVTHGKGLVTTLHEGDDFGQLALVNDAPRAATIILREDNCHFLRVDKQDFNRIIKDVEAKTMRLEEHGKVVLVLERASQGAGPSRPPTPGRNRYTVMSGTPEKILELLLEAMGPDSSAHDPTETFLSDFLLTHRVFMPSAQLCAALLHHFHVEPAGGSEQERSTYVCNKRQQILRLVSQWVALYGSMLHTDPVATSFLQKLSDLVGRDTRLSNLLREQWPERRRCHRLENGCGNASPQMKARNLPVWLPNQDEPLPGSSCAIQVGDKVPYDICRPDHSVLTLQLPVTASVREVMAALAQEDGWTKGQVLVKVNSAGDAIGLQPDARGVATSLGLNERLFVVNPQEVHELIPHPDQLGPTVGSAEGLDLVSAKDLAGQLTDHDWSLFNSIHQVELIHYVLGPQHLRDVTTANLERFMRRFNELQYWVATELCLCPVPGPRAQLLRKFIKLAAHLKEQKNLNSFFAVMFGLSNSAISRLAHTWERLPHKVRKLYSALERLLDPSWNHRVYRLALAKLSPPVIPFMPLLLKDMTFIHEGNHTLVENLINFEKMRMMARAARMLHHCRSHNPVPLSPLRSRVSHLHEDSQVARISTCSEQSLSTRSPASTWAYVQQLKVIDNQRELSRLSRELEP
BRCA1 expr up – increases BRCA1 expression; MCF7-BRCA1-FFLuc reporter, luminescence, 48 h; response scale: scaled: vehicle 0%, 10 µM genistein 100%; Potency, µM (series often up to 46.1 µM), for inactives: top-dose activation, hits mostly activators; 1.1% of 380,000 active; AID 624202; note: nearly all actives have a fitted effect of over 80% in size
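Activators of BRCA1 expression were detected as increased firefly luciferase luminescence in engineered MCF7 cells after 48 h compound incubation. Signals were scaled to genistein 10 microM as full activation.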
EPAC2 antagonist – blocks human EPAC2 exchange factor; Potency, µM (titrated, usually from 114 µM), inactives show at the highest dose activity, negative = inhibition, most hits filed as inhibitors; Q8WZA2; 0.18% of 360,000 active; EPAC2 GEF exchange of Rap1B-BODIPY-GDP, fluorescence; note: % is set by controls: 0 for no effect and ±100 for the full control effect; nearly all actives have a fitted effect of over 45% in size
USP1-UAF1 inh – blocks the human USP1/UAF1 deubiquitinase complex; recombinant USP1/UAF1, Ub-Rhodamine cleavage fluorescence; O94782; Potency, µM (doses to about 57.1 µM), for the others: at the top dose activity change, negative = inhibition, usual class: inhibitors; 0.23% of 390,000 active; note: % is set by controls: 0 for no effect and ±100 for the full control effect; nearly all actives have a fitted effect of over 60% in size
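Step one: compound is pinned into 1nM USP1/UAF1 in HEPES pH 7.8 buffer with TCEP. Step two: 15 min room-temperature incubation. Step three: Ub-Rho (150nM final) starts cleavage, tracked by fluorescence over six one-minute reads.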
EPAC2 agonist – EPAC2 (human) agonism. Potency, µM (top dose mostly 154 µM), for the others: top-dose activation, usual class: activators. Q8WZA2. 0.079% of 360,000 active. EPAC2 activation, biochemical qHTS; response scale: 100% = 6.5 mM cAMP response; note: nearly all actives have a fitted effect of over 50% in size
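Nucleotide exchange monitored as fluorescence drop when BODIPY-GDP leaves Rap1B. Reaction: 100 nM EPAC2, 250 nM RAP1B-BODIPY-GDP, 50 uM GDP, room temperature, kinetic read over 30 min. Activity expressed relative to 6.5 mM cAMP.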
EPAC1 ag – activates human EPAC1 exchange factor; EPAC1 agonist qHTS, biochemical assay; response scale: 100% = response to 6.5 mM cAMP; Potency, µM (doses to about 154 µM), for the others: at the top dose activation, usual class: activators; 0.073% of 360,000 active; note: nearly all actives have a fitted effect of over 60% in size
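Nucleotide exchange assay: 100 nM EPAC1 with 250 nM Rap1B loaded with BODIPY-GDP and 50 uM GDP, room temperature. Fluorescence (480/540 nm) read every 5 min for 30 min; signal change normalized to 6.5 mM cAMP as full agonist.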
* marks the source's active call; other numbers are inactive results; i = inactive; ? = inconclusive; . = no result shown; [ ] = dose if it differs, or a comment. In the library only some 1.4% were active in any assay of this set; here they are far more common. Calls come from the whole dose curve; as a rule, active = well fitted curve in the direction sought with a large enough effect; inconclusive = small, poorly fitted or top-dose-only effect, or another doubt; inactive = no such curve, though single readings can be large; an effect the other way counts as inactive or inconclusive. Potency is the fitted concentration of half-maximal effect.

SMILES	EPAC1 antag	BRCA1 expr up	EPAC2 antagonist	USP1-UAF1 inh	EPAC2 agonist	EPAC1 ag
COc1cccc(Cn2c(=O)c3ccccc3n3nc(C)cc23)c1	-5%	-20%	50µM*	-23%	14%	15%
COc1ccc(Nc2oc(-c3cccs3)nc2C#N)cc1	-1%	1.4µM*	1%	2%	-9%	9%
COc1cc2c(cc1OC)C(=O)C(Br)CC2 (stereo not given)	45µM*	-76%	28µM*	14µM*	11%	-7%
Cn1c(=O)c(Nc2ccc(Cl)cc2)c2c3c(cccc31)C(=O)c1ccccc1-2	11%	-42%	63%	10µM*	112µM*	?
CN(C(=O)COC(=O)c1cccc(S(=O)(=O)N(C)c2ccccc2)c1)C1CCCCC1	-12%	-2%	-1%	-20%	7%	-4%
CC(=O)C[C@H]1SC[C@@H](C(C)C)N1S(=O)(=O)c1ccc(C)cc1	-19%	.	40µM*	.	6%	4%
Cc1cccc(C)c1N/C=C/c1onc(C)c1[N+](=O)[O-]	-3%	-1%	37%[57.1 µM]	5%	-20%	-8%
Cc1ccc(C)c(NC(=O)Nc2ccc3c(c2)OCO3)c1	-13%	92%	1%	-24%	-1%	9%
O=C(NCC1COc2ccccc2O1)c1ccccc1 (stereo not given)	0%	7.9µM*	-4%	-14%	13%	3%
O=C(Nc1ccc([N+](=O)[O-])cc1)c1ccccc1F	18%	4.5µM*	3%	-12%	-3%	-2%
O=C(CCc1nnc(CCCc2ccccc2)o1)NCCCC1CCCC1	-18%	13µM*	-3%	-12%	2%	-5%
O=C(Nc1ccc(Cl)cc1)c1ccc(OCC2CCCO2)cc1 (stereo not given)	12%	4.5µM*	-2%	-18%	4%	7%
COc1ccccc1NC(=O)CN1CCCCCC1	-5%	0%	1%	?	6%	7%
COc1cccc(N/C=C/c2onc(C)c2[N+](=O)[O-])c1	6%	4µM*	3%	-24%	-1%	3%
CCOC(=O)c1cccc(NC(=O)C2COc3ccc(OC)cc3C2)c1 (stereo not given)	.	.	.	-34%	.	.
Cc1ccccc1CN1CCCN(CC(=O)Nc2ccc3c(c2)OCCO3)S1(=O)=O	.	.	.	-28%	.	.
O=C(Nc1ccc2oc(-c3cccnc3)nc2c1)c1ccc(-c2ccccc2)o1	.	.	.	-16%	.	.
Cc1cc(Cl)c2oc(C(=O)N(C)C3CCOC3)c(C)c2c1 (stereo not given)	?	2.5µM*	-16%	-6%	0%	-12%
Cc1ccc(C(=O)NCCSC(C)(C)C)cc1	8%	31%	9%	-14%	5%	-3%
COc1ccc(CCn2c(O)cc3nn(-c4nc5ccccc5s4)c(=O)c-3c2C)cc1	50µM*	13%	13%	?	-16%	-12%
O=C(Nc1cc(Br)ccc1O)c1cc(-c2ccc3c(c2)OCO3)on1	?	1.4µM*	?	-2%	9%	-3%
COc1cccc(NC(=O)Nc2ccccc2Br)c1	-21%	10µM*	-13%	-22%	3%	-3%
CC1=NN(c2cccc(C(=O)O)c2)C(=O)/C1=C\C=C/c1ccccc1	-6%	-47%	16µM*	?	0%	-3%
CC(=O)Oc1ccc(Cl)cc1CN(C(C)=O)C1CCCCC1	13%	-24%	-30%	2%	4%	7%
c1ccc(-c2cnn3c(-c4ccccc4)c(-c4ccccc4)nc3n2)cc1	65%	-33%	i	1.4µM*	89µM*	13µM*
SMILES	EPAC1 antag	BRCA1 expr up	EPAC2 antagonist	USP1-UAF1 inh	EPAC2 agonist	EPAC1 ag
O=C1c2cc(O)c(O)cc2S(=O)(=O)C1c1ccccc1 (stereo not given)	-6%	7%	23%	?	4%	-13%
Nc1c(C(=O)N2CCCCC2)sc(=S)n1-c1ccccc1	9%	8%	1%	-17%	-8%	-5%
O=Cc1ccc(-c2cccs2)s1	-9%	-67%	-10%	-4%	0%	8%
CC(=O)N1c2ccc(S(=O)(=O)N3CCN(c4cc(Cl)ccc4C)CC3)cc2CC1C (stereo not given)	.	.	.	4%	.	.
CC1(Cc2ccccc2OC(F)(F)F)C(=O)Nc2ccc(OC(F)(F)F)cc21 (stereo not given)	?	-18%	?	.	-10%	-28%
Cc1ccc(/C=C/C(=O)c2ccccc2O)cc1	-12%	0%	-10%	-6%	16%	13%
CCOC(=O)c1ccc(NC(=O)N(CC)CC)cc1	20%	2.5µM*	7%	-15%	0%	5%
CCOC(=S)NC(=O)c1sc2ccccc2c1Cl	-2%	0%	1%	0%	3%	14%
Cc1cc2ccccn2c1C(=O)c1cccc([N+](=O)[O-])c1	-2%	-38%	?	0%	24%	20%
c1ccc(CNn2nnc3ccccc32)cc1	9%	5µM*	5%	.	5%	3%
CCOC(=O)C1(Cc2ccccc2)CCCN(C(=O)C=C(C)C)C1 (stereo not given)	1%	?	-2%	-11%	-6%	-1%
COc1ccc(OC)c(CNC(=O)c2nn(C)c3c2CSc2ccccc2-3)c1	.	.	.	-5%	.	.
COCCNC(=O)c1cc2oc3ccccc3c2n1C	6%	10µM*	-6%	-6%	0%	10%
COc1ccc(NC(=O)c2ccccc2NC(=O)C2CCCCC2C(=O)O)cc1 (stereo not given)	-3%	59%	-4%	-11%	9%	-7%
O=C(CCl)NCc1cc(-c2ccc(Cl)cc2)no1	-17%	-85%	2%	-23%	6%	-9%
CCOC(=O)c1ccc(NC(=O)Nc2ccccn2)cc1	3%	5µM*	1%	2%	-5%	2%
Nc1ccccc1SCCS(=O)(=O)c1ccc(Cl)cc1	-5%	-6%	-17%	-19%	5%	-2%
O=[N+]([O-])c1cc(Cl)ccc1-c1nc(-c2ccncc2)no1	3%	86%	4%	-14%	8%	8%
Cc1ccc(C)n1Cc1ccc(C(=O)O)cc1	-25%	-3%	?	25µM*	-1%	20%
N#Cc1c(-c2ccccc2)nc(SCC(=O)N2c3ccccc3Sc3ccccc32)[nH]c1=O	79µM*	9%	8.9µM*	32µM*	2%	9%
C/C=C/c1ccc(OCC(=O)OCc2csc(Nc3ccc(C)cc3)n2)c(OC)c1	-26%	11µM*	2%	-9%	5%	17%
N[C@@H](Cc1cc(I)c(Oc2cc(I)c(O)c(I)c2)c(I)c1)C(=O)O	?	22%	6%	-26%	3%	-24%
CC1(Cc2ccc(Cl)cc2)C(=O)Nc2ccc(-c3cccnc3)cc21 (stereo not given)	-7%	-23%	50µM*	.	12%	-2%
